Source: PubChem (National Center for Advancing Translational Sciences (NCATS))
TDP1 cell noCPT: qHTS for Inhibitors of human tyrosyl-DNA phosphodiesterase 1 (TDP1): qHTS in cells in absence of CPT; DT40 Tdp1-/- hTDP1 cells, no CPT, ATP luminescence, 48 h; Potency, µM (top dose mostly 46.2 µM), hits mostly inhibitors; 420,000 compounds, 15% hits; AID 686978, 2013; further: nearly all actives have a fitted effect of over 55% in size
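Growth of hTDP1-complemented DT40 Tdp1-knockout cells is measured by ATP luminescence after at least 48 hr compound exposure at 37 °C, with DMSO substituting for the 20 nM CPT used in the parallel screen.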
HT1080 IDH1KD tx: toxicity to HT-1080 IDH1 knockdown cells (counter line) | Potency, µM (top dose mostly 46.1 µM), hits mostly cytotoxic | HT-1080 IDH1 knockdown viability, ATP luminescence, 48 h | 360,000 compounds, 2% hits
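IDH1KD HT-1080 cells, 750/well, RPMI + 5% FBS; compound pinned after 2 h settling; 48 h, 37 °C; CellTiter-Glo luminescence; % activity normalised to DMSO and no-cell wells; curves fitted, classed by r2 and efficacy.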
HT1080NT lethal: kills 2HG-producing HT-1080-NT fibrosarcoma cells. HT-1080-NT fibrosarcoma viability, CellTiter-Glo ATP luminescence, 48 h. Potency, µM (titrated, usually from 46.1 µM), usual class: cytotoxic. 360,000 compounds, 1.6% hits. AID 686970;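 further: NT is the 2HG producing partner of a matched IDH1 knockdown line; nearly all actives have a fitted effect of over 55% in size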
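Viability of the 2HG-overproducing fibrosarcoma line after 48 hours of compound exposure at 37 degrees C was determined by luminescence with CellTiter-Glo, and concentration-effect curves were then fitted and categorized.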
DT40 TDP1 CPT: DT40-hTDP1 cell growth loss with CPT | Potency, µM (titrated, usually from 46.2 µM), hits mostly inhibitors | chicken DT40 Tdp1-/-;hTDP1 cells + 20 nM CPT, ATP luminescence, 48 h | 420,000 compounds, 12% hits; further: nearly all actives have a fitted effect of over 55% in size
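Chicken DT40 Tdp1-/- cells complemented with human TDP1, 400 cells/well, exposed to compounds plus 20 nM camptothecin for at least 48 h at 37 C; viability read as ATP content by CellTiter-Glo luminescence.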
IL-1B inflam inh: inflammasome signaling inhibition, IL-1 beta readout. THP-1 LPS/ATP IL-1B secretion, AlphaLISA, 16 h; active compounds read low. activity change, % at 57.5 µM. 360,000 compounds, 4.7% hits. AID 743279; in the data active means activity change below about -50%; inconclusive means mostly about -30% to -49%
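THP-1 cells pretreated 1 hr with compounds (up to 57.5 uM final), then stimulated with LPS (250 ng/mL final) plus ATP (1.25 mM final); secreted IL-1B measured by AlphaLISA after 16 hr, decreased signal indicating inhibition.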
Each line names hits and unclear results; the compound was inactive in the other large screens; ! = not active in a repeat. Sampled rows, rich in hits. Any-hit rate of the full collection: about 19%. Unless noted, the call rests on the fitted dose curve; in most records, active means well fitted curve in the direction sought with a large enough effect; inconclusive means small, poorly fitted or top-dose-only effect, or another doubt; inactive means no such curve, though single readings can be large; an effect the other way counts as inactive or inconclusive.

CN(C)C(CNC(=O)c1cc(S(=O)(=O)N2CCOCC2)ccc1Cl)c1cccs1 (configuration not stated)	TDP1 cell noCPT 20.6µM, DT40 TDP1 CPT inconclusive
O=C(N/N=C\c1cccc([N+](=O)[O-])c1O)C1COc2ccccc2O1 (configuration not stated)	TDP1 cell noCPT 5.17µM, HT1080 IDH1KD tx inconclusive, HT1080NT lethal inconclusive, DT40 TDP1 CPT 5.17µM
CC(C)Cn1c(=O)[nH]c(=O)c2c(C(F)(F)F)cc(-c3ccccc3)nc21	TDP1 cell noCPT inconclusive
CCCn1c2ccccc2c2nnc(SCC(=O)Nc3cc(C)on3)nc21	TDP1 cell noCPT inconclusive
COc1ccc(Nc2nnc(-c3ccc(C(=O)NCCO)cc3)c3ccccc23)cc1	TDP1 cell noCPT 6.5µM, DT40 TDP1 CPT 3.3µM
COc1ccc(NC(=O)Cn2c(=O)n(Cc3ccccc3Cl)c(=O)c3cc(OC)c(OC)cc32)cc1OC	DT40 TDP1 CPT 3.3µM (no result: HT1080 IDH1KD tx, HT1080NT lethal, IL-1B inflam inh)
COc1cc(C(O)c2nc(-c3cccc(C(C)C)c3)cs2)ccc1F (configuration not stated)	TDP1 cell noCPT 18µM, HT1080 IDH1KD tx inconclusive, HT1080NT lethal inconclusive, DT40 TDP1 CPT inconclusive
Clc1ccc(CO/N=C2\CCCc3nonc32)c(Cl)c1	TDP1 cell noCPT inconclusive
O=c1[nH]c(SCc2ccc([N+](=O)[O-])cc2)nc2[nH]ncc12	HT1080 IDH1KD tx inconclusive, HT1080NT lethal inconclusive
CCCc1nnc(SCC(=O)Nc2nc(C)cs2)n1CCOC	none
COc1ccc(S(=O)(=O)NCc2ccc(C(=O)N3CCc4ccccc4C3)cc2)cc1	TDP1 cell noCPT 23µM, DT40 TDP1 CPT 23µM
CNc1nc2ccccc2n1CC(=O)c1ccccc1	none
CC(C)Nc1ccc(-c2nc(-c3ccco3)no2)cc1[N+](=O)[O-]	TDP1 cell noCPT 16.4µM, DT40 TDP1 CPT inconclusive (no result: HT1080 IDH1KD tx, HT1080NT lethal, IL-1B inflam inh)
CCc1ccccc1Nc1nn2c(=O)c3ccc(C(=O)NCc4ccccn4)cc3nc2s1	TDP1 cell noCPT 11.6µM, HT1080 IDH1KD tx 0.0291µM, HT1080NT lethal 0.259µM, DT40 TDP1 CPT inconclusive
CCCOC(=O)c1ccc(NC(=O)/C=C/c2cccs2)cc1	TDP1 cell noCPT 18.4µM, DT40 TDP1 CPT inconclusive
COc1cccc(CN(C)CC(=O)Nc2cccc3ccccc23)c1	none
COc1cc(O)c(C(=O)c2ccccc2)cc1O	TDP1 cell noCPT 4.6µM, DT40 TDP1 CPT 4.1µM (no result: HT1080 IDH1KD tx, HT1080NT lethal, IL-1B inflam inh)
O=C1CCCN1CCCNc1ccc2nnc(CCC(=O)N3CCN(c4ccccc4)CC3)n2n1	none
CSc1ccc(/C=N\Nc2nncn2N)cc1	HT1080 IDH1KD tx 21µM, HT1080NT lethal inconclusive, DT40 TDP1 CPT inconclusive
CC(=O)NCCNc1nc(-c2cccnc2)nc2ccccc12	none (no result: HT1080 IDH1KD tx, HT1080NT lethal, IL-1B inflam inh)
CCc1ccc(NC(=O)CC2C(=O)N(c3ccccc3)C(=O)N2C(C)C)cc1 (configuration not stated)	none (no result: HT1080 IDH1KD tx, HT1080NT lethal, IL-1B inflam inh)
CCCn1c(SCC(=O)c2cc(OC)ccc2OC)nnc1C(C)C	TDP1 cell noCPT inconclusive, DT40 TDP1 CPT 16µM
Cc1cccc(NC(=O)COC(=O)C(NC(=O)c2cccc(S(=O)(=O)N3CCOCC3)c2)C(C)C)c1 (configuration not stated)	none
CCCSc1ccc([C@@H]2[C@H]3C(=O)N(CC)C(=O)[C@H]3[C@]3(C(=O)OC)CCCCN23)cc1OC	TDP1 cell noCPT inconclusive, DT40 TDP1 CPT inconclusive
CC(=O)NCCNc1nc2cc(-c3ccc(Cl)cc3C)sc2c(=O)n1C	TDP1 cell noCPT inconclusive, DT40 TDP1 CPT inconclusive
COc1ccc(OC)c(N(CC(=O)Nc2ccc3c(c2)OCCO3)S(C)(=O)=O)c1	none
N=C1CCC(=N)c2c1c(O)c1ccccc1c2O	TDP1 cell noCPT inconclusive, HT1080 IDH1KD tx inconclusive, HT1080NT lethal 23µM, DT40 TDP1 CPT inconclusive, IL-1B inflam inh inconclusive
Cn1cccc1/C=N/n1c(-c2ccccc2)n[nH]c1=S	none
CCC(CO)Oc1cc(NCc2ccccc2F)c2ncn(C(C)C)c2c1 (configuration not stated)	TDP1 cell noCPT 16µM, DT40 TDP1 CPT 21µM
Cc1ccc(Cl)cc1Nc1nn2c(=O)c3ccc(C(=O)NC4CCCCC4)cc3nc2s1	none (no result: HT1080 IDH1KD tx, HT1080NT lethal, IL-1B inflam inh)
CC(=O)O[C@]1(C(C)=O)CC[C@H]2[C@@H]3C=C(Cl)C4=CC(=O)[C@@H]5C[C@@H]5[C@]4(C)[C@H]3CC[C@@]21C	TDP1 cell noCPT 20.6µM, DT40 TDP1 CPT inconclusive
CN(C)c1ccc(/C=C/c2cc[n+](C)cc2)cc1	TDP1 cell noCPT 5.17µM, HT1080 IDH1KD tx inconclusive, DT40 TDP1 CPT 6.51µM
C=CCn1c(C)cc(C(=O)COc2ccc(C)nc2[N+](=O)[O-])c1C	TDP1 cell noCPT 20.6µM, HT1080 IDH1KD tx inconclusive, HT1080NT lethal inconclusive, DT40 TDP1 CPT inconclusive
Cc1ccc(-c2ccnc3nc(-n4cccc4)nn23)o1	TDP1 cell noCPT 20.6µM, HT1080 IDH1KD tx inconclusive, DT40 TDP1 CPT 14.6µM
CC(=O)c1c(C)[nH]c(C(=O)CSc2nnc(-c3ccco3)o2)c1C	TDP1 cell noCPT 14.6µM, DT40 TDP1 CPT inconclusive
COc1ccc(-c2nc(CSCC(=O)N3CCc4ccccc4C3)c(C)o2)cc1OC	TDP1 cell noCPT 21µM, DT40 TDP1 CPT inconclusive, IL-1B inflam inh inconclusive
Cc1cccc(-c2nc3c4ccccc4nc(N4CCN(c5cccc(Cl)c5)CC4)n3n2)c1	DT40 TDP1 CPT inconclusive (no result: HT1080 IDH1KD tx, HT1080NT lethal, IL-1B inflam inh)
CCOC(=O)[C@H](CCc1ccccc1)N[C@@H](C)C(=O)N1Cc2ccccc2C[C@H]1C(=O)O	TDP1 cell noCPT 0.26µM!, DT40 TDP1 CPT inconclusive
O=C(CN1CC(=O)Oc2ccccc21)OCC(=O)c1ccc(F)cc1	TDP1 cell noCPT inconclusive, DT40 TDP1 CPT inconclusive
CCOC(=O)c1c(C)n(C)c2ccc(O)c(CN(CC)CC)c12	TDP1 cell noCPT inconclusive, DT40 TDP1 CPT inconclusive
CCc1ccc(C(=O)OCC(=O)c2c(N)n(CC(C)C)c(=O)n(C)c2=O)cc1	TDP1 cell noCPT inconclusive, HT1080NT lethal inconclusive, DT40 TDP1 CPT inconclusive
Cc1ccc(S(=O)(=O)N2C(=O)C(c3ccccc3)SC2=Nc2ccccc2)cc1 (configuration not stated)	TDP1 cell noCPT inconclusive, DT40 TDP1 CPT inconclusive
Cc1ccc(CNC(=O)C23CN(Cc4ccccc4)CC2C(c2cccc([N+](=O)[O-])c2)=NO3)cc1 (configuration not stated)	TDP1 cell noCPT 21µM, DT40 TDP1 CPT inconclusive
O=C(NNS(=O)(=O)c1ccc2ccccc2c1)c1cccnc1	none
COc1ccc(N(CC(=O)Nc2ccccc2C(F)(F)F)C2=NC3CS(=O)(=O)CC3S2)cc1 (configuration not stated)	TDP1 cell noCPT inconclusive, IL-1B inflam inh -59.6
Cc1ccc(CNC(=O)c2cn(C)c3ccc(S(=O)(=O)N4CCC(C)CC4)cc3c2=O)cc1	TDP1 cell noCPT inconclusive (no result: HT1080 IDH1KD tx, HT1080NT lethal, IL-1B inflam inh)
CCOC(=O)CC(=O)CSc1nc2sc(C)cc2c(=O)n1Cc1ccco1	TDP1 cell noCPT 23.1µM, DT40 TDP1 CPT 16.4µM
C=CCOc1c(CNc2nccs2)cccc1OCC	none
